About 79,000 compounds went through this panel and 15% of them were active in at least one assay; those are over-represented in the sample as a whole. The source made the active and inactive calls. Rule as the data show it: active = growth inhibition above about 70%; inactive = the rest.

This is an account of results in PubChem BioAssay (NCI).

The nature of the first test: NCI Yeast Anticancer Drug Screen. Data for the rad50EPP+ strain (AID 151).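 Also: 0% = growth of vehicle-treated control cultures.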 To be noted: S. cerevisiae rad50 mutant strain, at 11.0 µM, hits give high values. The essentials:
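Measured: growth inhibition of rad50EPP+ yeast. Reference: vehicle-treated controls. Screen uses strains with defined genetic alterations in DNA damage repair or cell cycle control.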
For `CCCc1cc(C(=O)OCC)cc(CCC)c1O`, the growth inhibition was 14% (inactive).
On the same count and under the same terms, in the case of `CC(C)[N+]([O-])(CCCNc1c2ccccc2nc2cccc([N+](=O)[O-])c12)C(C)C` it was 66% (inactive); in that of `COc1cc2c3c(cccc3c1)C(=O)N(CCN(C)C)C2=O`, 8% (inactive).
Same read-out and setting: the value for `NC(=O)NN=C(CS)CS` was -5% (inactive); that for `Cc1ccc(NC(=O)/C(Cl)=C(\Cl)C(=O)O)cc1C` was 77% (active).
As for `CCN(CC)CC[n+]1ccc2c(C)c3[nH]c4ccc(O)cc4c3c(C)c2c1`, the growth inhibition was 46% (inactive).
Still for that read-out and setting: the value for `CC(CC(C)(C)[N+](C)(C)C)[N+](C)(C)C` (stereo not drawn) was 1% (inactive).
On the same count and under the same terms, in the case of `COc1ccc(OC)c2cc3ccccc3cc12` it was 46% (inactive); in that of `Nc1ncncc1C(C1=C(O)COC1=O)C1=C(O)COC1=O`, 10% (inactive).
On to `CSC1=NNC(SC)=NN1`, for which the growth inhibition was 0% (inactive).
As to `Cc1c(Cl)ccc2c1S(=O)(=O)c1cccc(Cl)c1-2`, the growth inhibition was 7% (inactive).
For the compound `[O-][n+]1c2ccc(O)cc2nc2ccc(Cl)cc21`, the growth inhibition is 37% (inactive).
Regarding `COc1ccc2ccc3ccccc3c2c1C=O`, the growth inhibition is 3% (inactive).
On the same count and under the same terms, in the case of `Nc1ccc2c(c1)C(=O)c1cccc(N)c1C2=O` it was 92% (active); in that of `O=C(c1ccc(Cl)cc1Cl)C(Cl)Cl`, 65% (inactive); in that of `COc1cc(C(=O)/C=C/c2ccccc2O)ccc1O`, 99% (active).
Turning to `O=Cc1cccc2ccc3ccccc3c12`, the growth inhibition is 36% (inactive).
With `O=C(Nc1ccc(Cl)cc1)OCC#CCCl`, the growth inhibition was 97% (active).
On the same count and under the same terms, in the case of `Cn1ccnc1Oc1ccc(Cl)cc1` it was 0% (inactive).
Still for that read-out and setting: the value for `c1ccc2c(c1)C(=NCCCN1CCCCCC1)c1cccn1-2` was -4% (inactive); that for `C/C(=N\O)C1CC2C=C(C#N)C1N(Cc1ccccc1)C2` (stereo not drawn) was 5% (inactive).
Still for that read-out and setting: in the case of `O=[N+]([O-])C(=C(Sc1ccccc1)Sc1ccccc1)C(Cl)=C(Cl)Cl` it was 36% (inactive); in that of `CCCCCCCCCC/C=C\C(=O)O`, 0% (inactive); in that of `COc1ccc(N=C2C(=O)Nc3ccc(Br)cc32)cc1`, -11% (inactive).
As for `COc1ccccc1C(=O)OCC1CCCN2CCCCC12` (stereo not drawn), the growth inhibition is 80% (active).
For the compound `CC(C)(Br)C(=O)/C=C/c1ccc(Cl)c(Cl)c1`, the growth inhibition was 3% (inactive).
`Nc1ccccc1CC(O)C(=O)O` (stereo not drawn): the growth inhibition is -1% (inactive).
The same measure, in the same setting: the value for `CC(=O)N/N=C/C(C)(C)C(C)(C)/C=N/NC(C)=O` was 10% (inactive); that for `CN(C)c1nc2sc3c(c2c(=O)o1)CCCC3` was 21% (inactive).
Take `CC(C)OC(=O)Oc1ccccc1OC(=O)OC(C)C`: the growth inhibition is 2% (inactive).
On the same count and under the same terms, in the case of `Cc1ccc(N)c(S)c1` it was 76% (active).
On the same count and under the same terms, the value for `O=C(O)c1ccccc1NC(=S)c1ccccc1` was 34% (inactive).
Take `COC(=O)c1ccc(NCC2=CC(=O)C=CC2=O)cc1O`: the growth inhibition was 89% (active).
Regarding `NC(N)=N/N=C\c1c2ccccc2cc2ccccc12`, the growth inhibition is -7% (inactive).
The same measure, in the same setting: in the case of `COC(=O)CSSCc1ccc([N+](=O)[O-])cc1` it was 70% (active).
Regarding `CCS(=O)(=O)c1ccc(/C=C/C=N/NC(=S)NCC(C)C)cc1`, the growth inhibition was 5% (inactive).
`N#CC(C(=O)Nc1ccccc1)C1=C(Cl)C(=O)c2ccccc2C1=O` (stereo not drawn): the growth inhibition is 97% (active).
Regarding `C[C@H](CCC(=O)NN)[C@H]1CC[C@H]2[C@@H]3CC[C@@H]4C[C@H](O)CC[C@]4(C)[C@H]3CC[C@]12C`, the growth inhibition was 4% (inactive).
For the compound `CC[n+]1ccc2c(C)c3[nH]c4ccc(O)cc4c3c(C)c2c1`, the growth inhibition was 64% (inactive).

Staying with this test, now noted: S. cerevisiae rad50 mutant strain, at 33.0 µM, hits give high values.
As to `CCCc1cc(C(=O)OCC)cc(CCC)c1O`, the growth inhibition was 21% (inactive).
Same read-out and setting: the value for `CC(C)[N+]([O-])(CCCNc1c2ccccc2nc2cccc([N+](=O)[O-])c12)C(C)C` was 91% (active); that for `COc1cc2c3c(cccc3c1)C(=O)N(CCN(C)C)C2=O` was 34% (inactive); that for `NC(=O)NN=C(CS)CS` was 6% (inactive).
As for `Cc1ccc(NC(=O)/C(Cl)=C(\Cl)C(=O)O)cc1C`, the growth inhibition is 99% (active).
Same read-out and setting: in the case of `CCN(CC)CC[n+]1ccc2c(C)c3[nH]c4ccc(O)cc4c3c(C)c2c1` it was 88% (active).
Take `CC(CC(C)(C)[N+](C)(C)C)[N+](C)(C)C` (stereo not drawn): the growth inhibition was 4% (inactive).
On the same count and under the same terms, in the case of `COc1ccc(OC)c2cc3ccccc3cc12` it was 52% (inactive); in that of `Nc1ncncc1C(C1=C(O)COC1=O)C1=C(O)COC1=O`, 6% (inactive).
Turning to `CSC1=NNC(SC)=NN1`, the growth inhibition was 55% (inactive).
On the same count and under the same terms, the value for `Cc1c(Cl)ccc2c1S(=O)(=O)c1cccc(Cl)c1-2` was -37% (inactive); that for `[O-][n+]1c2ccc(O)cc2nc2ccc(Cl)cc21` was 57% (inactive).
Consider `COc1ccc2ccc3ccccc3c2c1C=O`, for which the growth inhibition is 8% (inactive).
Regarding `Nc1ccc2c(c1)C(=O)c1cccc(N)c1C2=O`, the growth inhibition is 97% (active).
On the same count and under the same terms, in the case of `O=C(c1ccc(Cl)cc1Cl)C(Cl)Cl` it was 94% (active); in that of `COc1cc(C(=O)/C=C/c2ccccc2O)ccc1O`, 99% (active).
The same measure, in the same setting: in the case of `O=Cc1cccc2ccc3ccccc3c12` it was 77% (active); in that of `O=C(Nc1ccc(Cl)cc1)OCC#CCCl`, 98% (active).
As for `Cn1ccnc1Oc1ccc(Cl)cc1`, the growth inhibition was 30% (inactive).
As for `c1ccc2c(c1)C(=NCCCN1CCCCCC1)c1cccn1-2`, the growth inhibition is 3% (inactive).
The same measure, in the same setting: the value for `C/C(=N\O)C1CC2C=C(C#N)C1N(Cc1ccccc1)C2` (stereo not drawn) was 9% (inactive); that for `O=[N+]([O-])C(=C(Sc1ccccc1)Sc1ccccc1)C(Cl)=C(Cl)Cl` was 49% (inactive); that for `CCCCCCCCCC/C=C\C(=O)O` was 62% (inactive).
Still for that read-out and setting: the value for `COc1ccc(N=C2C(=O)Nc3ccc(Br)cc32)cc1` was 6% (inactive).
On the same count and under the same terms, in the case of `COc1ccccc1C(=O)OCC1CCCN2CCCCC12` (stereo not drawn) it was 97% (active); in that of `CC(C)(Br)C(=O)/C=C/c1ccc(Cl)c(Cl)c1`, 3% (inactive); in that of `Nc1ccccc1CC(O)C(=O)O` (stereo not drawn), 2% (inactive).
In the case of `CC(=O)N/N=C/C(C)(C)C(C)(C)/C=N/NC(C)=O`, the growth inhibition was 18% (inactive).
As to `CN(C)c1nc2sc3c(c2c(=O)o1)CCCC3`, the growth inhibition is 23% (inactive).
On the same count and under the same terms, in the case of `CC(C)OC(=O)Oc1ccccc1OC(=O)OC(C)C` it was -1% (inactive).
Still for that read-out and setting: the value for `Cc1ccc(N)c(S)c1` was 95% (active); that for `O=C(O)c1ccccc1NC(=S)c1ccccc1` was 53% (inactive).
Same read-out and setting: in the case of `COC(=O)c1ccc(NCC2=CC(=O)C=CC2=O)cc1O` it was 97% (active); in that of `NC(N)=N/N=C\c1c2ccccc2cc2ccccc12`, 6% (inactive); in that of `COC(=O)CSSCc1ccc([N+](=O)[O-])cc1`, 93% (active).
Consider `CCS(=O)(=O)c1ccc(/C=C/C=N/NC(=S)NCC(C)C)cc1`, for which the growth inhibition is 6% (inactive).
Consider `N#CC(C(=O)Nc1ccccc1)C1=C(Cl)C(=O)c2ccccc2C1=O` (stereo not drawn), for which the growth inhibition was 97% (active).
As to `C[C@H](CCC(=O)NN)[C@H]1CC[C@H]2[C@@H]3CC[C@@H]4C[C@H](O)CC[C@]4(C)[C@H]3CC[C@]12C`, the growth inhibition is 6% (inactive).
On to `CC[n+]1ccc2c(C)c3[nH]c4ccc(O)cc4c3c(C)c2c1`, for which the growth inhibition was 85% (active).
